15 compounds from PubChem BioAssay (NCATS) can be followed below.

In assay [1] the target is Glutathione peroxidase 1 (Homo sapiens) (UniProt P07203). Briefly: Primary qHTS Assay for Inhibitors of Recombinant Selenoprotein Glutathione Peroxidase 1 (GPX1) (AID 1845191). Further: nearly all actives have a fitted effect of over 65% in size. Further: potency means the concentration at half of the fitted maximal effect. In outline:
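NADPH consumption tracked by fluorescence at 340/450 nm between t=0 and t=15 min, room temperature. Final mix: 10 nM GPX1, 100 nM glutathione reductase, 1 mM GSH, 0.5 mM NADPH, 0.5 mM cumene hydroperoxide, 0.01% BSA; 30 min compound–enzyme preincubation.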
Background: qHTS replaces the single test concentration by a dilution series.

The target of assay [2] is Lysosomal acid glucosylceramidase (Homo sapiens) (UniProt P04062). Nature of the assay: Glucocerebrosidase-p2 (AID 348; in the data active means potency below about 10 µM; further: potency means the concentration at half of the fitted maximal effect). Conditions: purified GBA, blue fluorogenic substrate, 40 min. In outline:
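Normal human glucocerebrosidase (0.2 nM) with blue fluorogenic substrate (80 uM final) in citrate/phosphate pH 5.9 with 10mM sodium taurocholate, 0.01% tween-20; 40 min RT, NaOH/glycine stop; fluorescence Ex 365/Em 440; AC50 from a titration from 0.6 nM upwards.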

A short description of assay [3]: AP1 Signaling Pathway (AID 357; active means well fitted curve in either direction with a large enough effect, not every such curve was filed as active; further: on the % scale 0 is the no-effect control and ±100 the full control effect). Conditions: ME-180 AP-1-bla reporter, EGF-induced, beta-lactamase ratio, 5 h; at 7.69 µM (top of the series) unless noted. The gist of the method: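 AP-1-bla ME-180 cells with beta-lactamase reporter under AP-1 response element, stimulated with EC50 EGF; compounds titrated, 5 hours at 37 degrees Celsius. CCF4 read at 460/530 nm ratio; positive and negative modulators judged by AC50.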

Assay [4] can be described thus: NFAT Signaling Pathway (AID 444; active means well fitted curve in either direction with a large enough effect, not every such curve was filed as active;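 further: carbachol stimulus at about its EC50 of 1 µM final; on the % scale 0 is the no-effect control and ±100 the full control effect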). Conditions: Jurkat NFAT-bla M1, carbachol, beta-lactamase ratio, 5 h; at 7.69 µM (top of the series) unless noted. The gist of the method:
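Read-out: CCF4 FRET ratio (460 nm/530 nm) after 1 h RT dye loading, used for %activity and AC50 from titration series. Cells: Jurkat NFAT-β-lactamase/M1 line, treated with compound plus 1 uM carbachol for 5 h, 37 °C.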

Assay [5] in a line: Stat Signaling Pathway (AID 446; active means well fitted curve in either direction with a large enough effect, not every such curve was filed as active;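 further: ME-180 cervical cancer cells given 40 pM IL-6 alongside compound; SIE-controlled beta-lactamase reporter measured as 460/530 nm FRET emission ratio; on the % scale 0 is the no-effect control and ±100 the full control effect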). In outline: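 FRET read-out (405 nm excitation, 460/530 nm emission) of a beta-lactamase reporter under a STAT-inducible element in ME-180 cervical carcinoma cells. Cells with compound receive 40 pM IL-6 for 5 h. Values are normalised to AC90 stimulation and AC90 JAK-inhibitor controls.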
Assay [6] addresses Glucocorticoid receptor (Homo sapiens) (UniProt P04150). Briefly: GR-GFP Redistribution (AID 450;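 active means compounds whose dose series gives a full or clear partial fitted curve of increased nuclear translocation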; further: potency means the concentration at half of the fitted maximal effect). Conditions: U2OS GR-GFP nuclear translocation, laser cytometry, 2 h.
The target is the same in assay [7]. Nature of the assay: GR-EFC Redistribution (AID 451; calls by dose curve; further: potency means the concentration at half of the fitted maximal effect). Conditions: CHO-K1 GR-EFC translocation, beta-gal luminescence, 2 h. The gist of the method:
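Translocation of GR-ED fusion to nuclear EA restores b-gal, read by luminescence after 1 h room-temperature detection. Engineered CHO-K1 biosensor cells, 1,000/well, exposed 2 h at 37 C to titrations up to 46 uM final.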

Assay [8] concerns the target 3',5'-cyclic-AMP phosphodiesterase 4B (Homo sapiens) (UniProt Q07343). Nature of the assay: qHTS Assay for Inhibitors of PDE-IV (AID 607; active means well fitted activation curve with a large enough effect in the main read-out, with a control signal flat, not every such curve was filed as active; further: % of control where 0% means no effect). The gist of the method:
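Cell-based read-out of cAMP via a modified cyclic nucleotide-gated channel and membrane potential dye (535/590 nm) in HEK293 cells expressing PDE4 endogenously. Compounds tested up to 22.9 uM final; 100 uM RO 20-1724 reference.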

The target in assay [9] is Dual specificity protein kinase CLK4 (Homo sapiens) (UniProt Q9HAZ1). Briefly: qHTS Assay for Inhibitors of CDC-like Kinase 4 (ADP-FP Assay) (AID 1795). Further: nearly all actives have a fitted effect of over 60% in size. Further: potency means the concentration at half of the fitted maximal effect. The gist of the method: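 Kinase activity was followed as ADP output, converted from fluorescence polarization with a calibration curve. Reactions ran one hour at low ATP (1 uM) with RS peptide substrate.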
In assay [10] the target is Ubiquitin carboxyl-terminal hydrolase 1 (Homo sapiens) (UniProt O94782). Nature of the assay: Inhibitors of USP1/UAF1: Pilot qHTS (AID 504865).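 Further: rhodamine fluorescence freed from ubiquitin-rhodamine substrate followed over time; top concentration of the series differs between compounds; on the % scale 0 is the no-effect control and ±100 the full control effect; nearly all actives have a fitted effect of over 35% in size.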 In outline:
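Enzyme-free wells gave the negative control, while test wells held 1nM USP1/UAF1 preincubated with compound for 15 min at room temperature. Ub-Rho at 150nM final started the reaction, and fluorescence at 480/540 nm was recorded kinetically.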

Assay [11] addresses Cytochrome P450 1A2 (Homo sapiens) (UniProt P05177). Nature of the assay: p450-cyp1a2 (AID 410; calls by dose curve; further: potency means the concentration at half of the fitted maximal effect). The gist of the method: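 Read-out is luminescence from luciferin produced by CYP1A2 demethylation of Luciferin-ME (100uM, at Km). Detection reagent stopped the 60 min NADPH-dependent reaction; signals were normalized to 57 uM furafylline.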
Assay [12] concerns the target Cytochrome P450 3A4 (Homo sapiens) (UniProt P08684). Briefly: qHTS Assay for Inhibitors and Substrates of Cytochrome P450 3A4 (AID 884). Further: potency means the concentration at half of the fitted maximal effect; nearly all actives have a fitted effect of over 50% in size. In outline: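 Luminescent readout of luciferin produced by CYP3A4 (20 nM) dealkylation of Luciferin-PPXE, 25 uM (its KM). NADPH-driven reaction ran 60 min at RT after 10 min compound preincubation; data scaled to 57 uM ketoconazole as 100% inhibition.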

The target is the same in assay [13]. Briefly: qHTS Assay for Activators of Cytochrome P450 3A4 (AID 885). Further: nearly all actives have a fitted effect of over 65% in size. The gist of the method:
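Luminescent readout of luciferin formed from 25 uM Luciferin-PPXE (KM level) by 20 nM CYP3A4 in 200 mM KPO4, with 60 min NADPH-driven reaction at room temperature after 10 min compound exposure. Ketoconazole (57 uM) defined 100% inhibition.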

Assay [14] concerns the target Cytochrome P450 2C19 (Homo sapiens) (UniProt P33261). Briefly: qHTS Assay for Inhibitors and Substrates of Cytochrome P450 2C19 (AID 899). Further: potency means the concentration at half of the fitted maximal effect; nearly all actives have a fitted effect of over 60% in size. The gist of the method:
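Reactions contain 5nM enzyme, 10uM Luciferin-H EGE (KM) and 50mM KPO4; compound preincubates 10 min at 37C, NADPH regeneration starts turnover for 60 min. Luminescence after detection reagent gives activity.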

Assay [15] deals with Mitogen-activated protein kinase 10 (Mus musculus) (UniProt Q61831). Briefly: JNK3 AlphaScreen Assay (AID 530; active means well fitted curve in either direction with a large enough effect, not every such curve was filed as active;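 further: kinase came from lysate of stimulated human HepG2 cells; signal reports phosphorylation of biotinylated GST-cJun 1-79 at Ser73 with 10 µM ATP; on the % scale 0 is the no-effect control and ±100 the full control effect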). In outline:
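Kinase buffer: 20 mM Tris-HCl pH 7.6, 10 mM MgCl2, 1 mM DTT, 0.1 mM Na3VO4, 0.01% Tween-20; ATP 10 uM. Substrate biotin-GST-cJun(1-79), enzyme from activated HepG2 lysates. Detection by Ser73 phospho-antibody AlphaScreen.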
Background: Bead proximity is the source of the signal in Alpha formats.

Assay [16] is described as follows: qHTS Assay for Identification of Small Molecule Agonists for Hypoxia Response Element Signaling Pathway (AID 914; active means well fitted activation curve with a large enough effect in the signal ratio, with a control signal flat, not every such curve was filed as active; the % refers to the signal ratio; further: % of control where 0% means no effect). Conditions: ME-180 (cervical carcinoma) HRE-bla reporter, beta-lactamase ratio, CoCl2, 17 h; activation: active compounds read high. In outline:
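A beta-lactamase reporter under hypoxia response element control in ME-180 cells served as the system. Compound titrations plus EC50 CoCl2 ran 17 h at 37 degrees Celsius; AC50 values were fitted from %Activity.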

Assay [17] deals with Cytochrome P450 2D6 (Homo sapiens) (UniProt P10635). Nature of the assay: qHTS Assay for Inhibitors and Substrates of Cytochrome P450 2D6 (AID 891). Further: potency means the concentration at half of the fitted maximal effect; nearly all actives have a fitted effect of over 60% in size. In outline:
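Luminescent read-out of luciferin formed by 5 nM human CYP2D6 demethylating 30 uM Luciferin-ME EGE (Km level) over 60 min at room temperature after NADPH regeneration addition. Data normalized to full inhibition by 1.43 uM quinidine.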

Unmarked numbers belong to inactive results. Records with an inconclusive call do not appear. The source made the active and inactive calls. Unless noted, the call rests on the fitted dose curve; in most records, active means well fitted curve in the direction sought with a large enough effect; inconclusive means small, poorly fitted or top-dose-only effect, or another doubt; inactive means no such curve, though single readings can be large; an effect the other way counts as inactive or inconclusive. A value given as a limit tells only on which side of the number the result lay.

Chain of Glutathione peroxidase 1 (Homo sapiens) (P07203 whole entry, looked up): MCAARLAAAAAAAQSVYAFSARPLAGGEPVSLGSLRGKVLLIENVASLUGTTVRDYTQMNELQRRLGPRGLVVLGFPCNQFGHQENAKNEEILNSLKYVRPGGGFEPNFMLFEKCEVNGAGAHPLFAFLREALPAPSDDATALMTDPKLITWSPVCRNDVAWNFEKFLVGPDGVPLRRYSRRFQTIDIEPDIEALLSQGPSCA
Chain of Dual specificity protein kinase CLK4 (Homo sapiens) (Q9HAZ1 whole entry, looked up): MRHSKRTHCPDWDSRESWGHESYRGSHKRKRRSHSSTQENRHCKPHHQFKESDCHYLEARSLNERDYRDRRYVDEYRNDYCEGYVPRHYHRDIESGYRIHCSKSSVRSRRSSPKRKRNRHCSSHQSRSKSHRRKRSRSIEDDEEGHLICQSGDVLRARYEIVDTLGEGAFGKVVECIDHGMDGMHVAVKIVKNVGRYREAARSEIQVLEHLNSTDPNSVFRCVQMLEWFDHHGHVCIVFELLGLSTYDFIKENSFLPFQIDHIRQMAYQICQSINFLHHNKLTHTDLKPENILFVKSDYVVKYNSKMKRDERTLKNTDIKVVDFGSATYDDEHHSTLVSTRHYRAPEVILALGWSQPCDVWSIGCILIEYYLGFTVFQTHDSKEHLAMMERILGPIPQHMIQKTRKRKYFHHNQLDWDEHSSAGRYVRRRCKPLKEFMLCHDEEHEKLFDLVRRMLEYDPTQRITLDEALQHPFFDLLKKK
Chain of Ubiquitin carboxyl-terminal hydrolase 1 (Homo sapiens) (O94782 whole entry, looked up): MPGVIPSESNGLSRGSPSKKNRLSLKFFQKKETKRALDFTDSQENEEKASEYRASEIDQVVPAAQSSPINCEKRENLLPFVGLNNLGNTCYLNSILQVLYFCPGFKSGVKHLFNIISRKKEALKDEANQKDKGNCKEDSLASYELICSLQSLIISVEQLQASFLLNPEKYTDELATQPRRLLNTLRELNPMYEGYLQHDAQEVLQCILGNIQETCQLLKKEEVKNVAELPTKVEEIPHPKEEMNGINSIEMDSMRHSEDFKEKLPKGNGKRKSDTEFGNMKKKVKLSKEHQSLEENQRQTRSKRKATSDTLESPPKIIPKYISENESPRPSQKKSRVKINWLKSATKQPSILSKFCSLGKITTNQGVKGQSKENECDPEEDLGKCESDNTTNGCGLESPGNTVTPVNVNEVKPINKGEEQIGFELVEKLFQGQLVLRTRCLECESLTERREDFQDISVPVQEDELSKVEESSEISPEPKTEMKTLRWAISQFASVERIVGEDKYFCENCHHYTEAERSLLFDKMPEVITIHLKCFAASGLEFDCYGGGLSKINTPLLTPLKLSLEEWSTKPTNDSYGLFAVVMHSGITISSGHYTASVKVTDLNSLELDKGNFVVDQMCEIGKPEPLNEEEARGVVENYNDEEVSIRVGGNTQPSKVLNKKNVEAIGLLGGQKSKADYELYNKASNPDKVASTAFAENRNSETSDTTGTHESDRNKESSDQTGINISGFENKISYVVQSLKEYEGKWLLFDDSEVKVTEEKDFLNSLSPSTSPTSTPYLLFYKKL
Chain of Cytochrome P450 3A4 (Homo sapiens) (P08684 whole entry, looked up): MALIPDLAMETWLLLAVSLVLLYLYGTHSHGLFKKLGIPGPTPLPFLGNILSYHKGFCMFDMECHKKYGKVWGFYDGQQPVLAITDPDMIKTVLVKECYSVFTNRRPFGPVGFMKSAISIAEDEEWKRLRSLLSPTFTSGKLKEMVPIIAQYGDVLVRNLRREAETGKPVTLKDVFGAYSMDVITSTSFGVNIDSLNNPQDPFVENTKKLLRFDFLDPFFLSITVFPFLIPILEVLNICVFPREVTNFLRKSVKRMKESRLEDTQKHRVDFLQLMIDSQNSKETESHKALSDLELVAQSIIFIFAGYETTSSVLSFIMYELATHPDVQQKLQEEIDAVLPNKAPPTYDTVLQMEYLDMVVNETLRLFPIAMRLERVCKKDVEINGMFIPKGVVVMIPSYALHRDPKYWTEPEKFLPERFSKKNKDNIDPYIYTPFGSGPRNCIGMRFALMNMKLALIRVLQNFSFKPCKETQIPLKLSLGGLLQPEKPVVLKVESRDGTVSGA
Chain of Glucocorticoid receptor (Homo sapiens) (P04150 whole entry, looked up): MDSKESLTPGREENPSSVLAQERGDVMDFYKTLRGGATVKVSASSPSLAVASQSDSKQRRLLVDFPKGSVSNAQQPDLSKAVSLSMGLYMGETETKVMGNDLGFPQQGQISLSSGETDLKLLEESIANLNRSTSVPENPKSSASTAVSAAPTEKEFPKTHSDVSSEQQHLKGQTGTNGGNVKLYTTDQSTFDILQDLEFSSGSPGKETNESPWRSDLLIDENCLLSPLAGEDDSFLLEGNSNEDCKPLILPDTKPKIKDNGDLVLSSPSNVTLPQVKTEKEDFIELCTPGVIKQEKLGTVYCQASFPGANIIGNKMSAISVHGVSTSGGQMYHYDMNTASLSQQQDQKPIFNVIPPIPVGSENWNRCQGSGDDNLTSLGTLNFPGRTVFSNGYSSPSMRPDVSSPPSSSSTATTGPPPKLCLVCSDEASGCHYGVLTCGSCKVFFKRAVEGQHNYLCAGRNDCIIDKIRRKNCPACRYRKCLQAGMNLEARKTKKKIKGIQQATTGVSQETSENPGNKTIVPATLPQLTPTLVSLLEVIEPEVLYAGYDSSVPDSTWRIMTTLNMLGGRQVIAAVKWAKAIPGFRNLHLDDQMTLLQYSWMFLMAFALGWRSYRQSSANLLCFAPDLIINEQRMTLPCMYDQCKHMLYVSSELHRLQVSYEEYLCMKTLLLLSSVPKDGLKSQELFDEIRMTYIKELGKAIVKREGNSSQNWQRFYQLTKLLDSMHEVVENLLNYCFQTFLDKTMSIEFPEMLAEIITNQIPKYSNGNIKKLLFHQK
Chain of 3',5'-cyclic-AMP phosphodiesterase 4B (Homo sapiens) (Q07343 whole entry, looked up): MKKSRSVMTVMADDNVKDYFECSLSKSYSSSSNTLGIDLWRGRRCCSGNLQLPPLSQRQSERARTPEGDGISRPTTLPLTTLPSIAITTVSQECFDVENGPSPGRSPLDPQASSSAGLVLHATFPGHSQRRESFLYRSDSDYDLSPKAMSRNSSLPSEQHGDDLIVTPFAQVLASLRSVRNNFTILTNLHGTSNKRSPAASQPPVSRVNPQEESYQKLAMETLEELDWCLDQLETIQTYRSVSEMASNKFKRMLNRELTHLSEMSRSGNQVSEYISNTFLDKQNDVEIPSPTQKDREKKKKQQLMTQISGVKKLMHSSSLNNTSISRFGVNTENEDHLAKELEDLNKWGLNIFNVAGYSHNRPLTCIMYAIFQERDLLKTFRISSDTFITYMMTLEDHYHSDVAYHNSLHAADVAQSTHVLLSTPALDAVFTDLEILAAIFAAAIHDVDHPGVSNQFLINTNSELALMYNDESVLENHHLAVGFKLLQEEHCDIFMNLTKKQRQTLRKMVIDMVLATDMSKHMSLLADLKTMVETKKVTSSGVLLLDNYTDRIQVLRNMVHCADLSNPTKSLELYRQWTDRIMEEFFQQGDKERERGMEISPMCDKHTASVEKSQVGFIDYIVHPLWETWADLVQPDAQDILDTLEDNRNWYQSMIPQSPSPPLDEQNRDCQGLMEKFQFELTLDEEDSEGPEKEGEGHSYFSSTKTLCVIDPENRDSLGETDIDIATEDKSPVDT
Chain of Cytochrome P450 1A2 (Homo sapiens) (P05177 whole entry, looked up): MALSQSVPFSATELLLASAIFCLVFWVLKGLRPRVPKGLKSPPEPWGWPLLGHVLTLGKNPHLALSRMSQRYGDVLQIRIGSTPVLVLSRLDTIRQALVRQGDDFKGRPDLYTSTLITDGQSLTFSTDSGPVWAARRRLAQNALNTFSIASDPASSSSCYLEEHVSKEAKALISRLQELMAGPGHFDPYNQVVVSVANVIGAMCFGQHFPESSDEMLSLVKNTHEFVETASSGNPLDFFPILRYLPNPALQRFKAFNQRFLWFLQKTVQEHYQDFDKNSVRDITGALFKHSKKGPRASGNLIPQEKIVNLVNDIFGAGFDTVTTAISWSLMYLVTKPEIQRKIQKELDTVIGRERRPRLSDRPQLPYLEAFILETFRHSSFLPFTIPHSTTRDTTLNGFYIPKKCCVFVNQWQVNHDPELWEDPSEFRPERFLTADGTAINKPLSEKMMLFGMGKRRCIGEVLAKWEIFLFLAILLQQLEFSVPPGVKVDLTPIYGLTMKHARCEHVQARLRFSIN
Chain of Lysosomal acid glucosylceramidase (Homo sapiens) (P04062 whole entry, looked up): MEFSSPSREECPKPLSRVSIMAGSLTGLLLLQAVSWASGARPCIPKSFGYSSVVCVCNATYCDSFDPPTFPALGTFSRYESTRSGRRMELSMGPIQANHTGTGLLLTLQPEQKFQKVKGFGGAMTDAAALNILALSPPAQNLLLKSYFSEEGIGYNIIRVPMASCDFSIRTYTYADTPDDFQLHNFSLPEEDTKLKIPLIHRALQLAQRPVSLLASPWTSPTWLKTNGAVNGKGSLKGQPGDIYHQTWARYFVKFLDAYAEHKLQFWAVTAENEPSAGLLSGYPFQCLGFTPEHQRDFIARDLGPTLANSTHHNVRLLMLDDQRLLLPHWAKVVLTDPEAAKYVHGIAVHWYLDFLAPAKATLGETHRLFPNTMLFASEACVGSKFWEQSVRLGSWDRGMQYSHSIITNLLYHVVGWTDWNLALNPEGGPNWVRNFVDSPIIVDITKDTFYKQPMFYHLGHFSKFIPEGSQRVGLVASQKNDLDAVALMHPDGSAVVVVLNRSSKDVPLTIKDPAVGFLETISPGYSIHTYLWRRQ

As to `CCc1ccccc1N1C(=O)N(Cc2cc(=O)n3ccccc3n2)c2ccccc2S1(=O)=O`, the Potency result in [1] is “inactive”.

On to `Cn1cc(C2=C(c3cn(CCCN)c4ccccc34)C(=O)NC2=O)c2ccccc21`, for which the Potency entry in assay [1] is “inactive”.

Consider `COc1ccc(Nc2cc(C)c3cc(NC(=O)c4cc(OC)cc(OC)c4)ccc3n2)cc1`, for which the Potency result in [1] is “inactive”.

Consider `NCc1ccc(Oc2ccccc2)cc1`, for which the Potency result in assay [1] is “inactive”.

Take `CCC(=O)O[C@]1(C(=O)COC(C)=O)CC[C@H]2[C@@H]3C[C@H](C)C4=CC(=O)C=C[C@]4(C)[C@H]3[C@@H](O)C[C@@]21C`: in [1], the Potency entry is “inactive”.

For the compound `C[C@@H]1[C@H](C)CC[C@]2(C(=O)O[C@@H]3O[C@@H](CO[C@@H]4O[C@@H](CO)[C@@H](O[C@@H]5O[C@@H](C)[C@@H](O)[C@@H](O)[C@H]5O)[C@@H](O)[C@H]4O)[C@@H](O)[C@@H](O)[C@H]3O)CC[C@]3(C)C(=CC[C@H]4[C@@]5(C)C[C@@H](O)[C@@H](O)[C@](C)(CO)[C@@H]5CC[C@@]43C)[C@H]12`, the Potency entry in assay [1] was “inactive”.

With `COc1ccc(-c2cc(-c3ccc4c(c3)NC(=O)CO4)nc3c2COc2ccc(C)cc2-3)cc1`, the Potency entry in [1] is “inactive”.

For the compound `O=c1c(-c2cccc(F)c2)nc2cncnc2n1Cc1ccc(F)cc1`, the Potency in assay [2] is above 11.4 µM; in assay [6], above 9.22 µM; in assay [7], above 46 µM. Also, the activity change, negative = inhibition in [3] is -9.74%; in assay [4], -4.79%. In addition, the outcome in [5] was inactive. Also, the Potency entry in assay [8], in assay [9] and in assay [10] was “inactive” each time.

`CN(Cc1ccco1)c1ncnc2ccc(-c3cccc(NS(C)(=O)=O)c3)cc12`: the Potency is above 11.4 µM in assay [2]; 0.398 µM (active) in assay [11]; above 46 µM in assay [6]; above 46 µM in assay [7]; 5.01 µM (active) in assay [12]; 7.94 µM (active) in [14]. In assay [9], the Potency was 7.94 µM (active). In addition, the activity change, negative = inhibition in assay [4] is 14.3%. Besides, the call in assay [5] and in assay [13] was inactive. For the same compound, the Potency result in assay [10] was “inactive”.

Consider `CCn1cc(-c2cccc(C(F)(F)F)c2)c2sc(C(N)=NC3CCS(=O)(=O)CC3)cc2c1=O`, for which the Potency in assay [1] was 20.2 µM (active).

Turning to `COc1ccc(Oc2ncc3nc(-c4cc(F)cc(F)c4)c(=O)n(C4CC4)c3n2)cc1`, the Potency in assay [2] was above 11.4 µM; in [6] it was above 9.22 µM; in [7], above 46 µM. Further, in assay [4], the activity change, negative = inhibition was -5.46%. The result in [5] was inactive. In addition, the Potency entry in assay [15], in assay [8], in [9] and in assay [10] was “inactive” throughout.

With `c1ccc(Nc2nc(-c3ccoc3)nc3ccccc23)cc1`, in [3], the activity change, negative = inhibition was 0.696%. The Potency in assay [11] was 0.2 µM (active); in [6], above 46 µM; in [7] it was above 46 µM; in assay [9], 7.94 µM (active). The call in assay [5] and in assay [13] was inactive. The Potency entry in [15] was “inactive”.

In the case of `CN(C)c1nc(-c2cccc(NS(C)(=O)=O)c2)nc2ccccc12`, the Potency was above 11.4 µM in assay [2]; 0.501 µM (active) in assay [11]; above 46 µM in assay [6]; above 46 µM in assay [7]; 6.31 µM (active) in assay [12]. Also, in [4], the activity change, negative = inhibition is 10.8%. Also, the outcome in assay [5] and in assay [13] was inactive. In addition, the activation in [16] was 22.5%. Further, the Potency result in assay [9] was “inactive”.

In the case of `CC(C)(C)c1ccc(S(=O)(=O)Nc2ccc(-n3ccnc3)cc2)cc1`, the Potency result in assay [1] was “inactive”.

In the case of `CN(C)c1ccc(-c2cncnc2NCCc2cnc[nH]2)cc1`, the activity change, negative = inhibition was -28.6% in assay [3] and -15.1% in assay [4]. The Potency in assay [11] is 1.26 µM (active); in assay [6], above 46 µM; in [7], above 46 µM; in assay [17], 5.01 µM (active); in assay [14], 0.0794 µM (active). The outcome in assay [5] and in assay [13] was inactive. Further, the Potency entry in assay [15], in assay [8], in [9] and in assay [10] was “inactive” each time.
